Experimental data taken from PubChem BioAssay (NCATS).
Records with an inconclusive call do not appear. Where a call stands in place of a potency, no number is given. Values without a mark were called inactive. Activity calls are given as the source filed them. The call rests on the fitted dose curve; in most records, active means well fitted inhibition curve with a large enough effect; inconclusive means small, poorly fitted or top-dose-only effect; inactive means flat fitted curve, though single readings scatter.

Tests used:
[1] = target: Calcium and integrin-binding protein 1 (Homo sapiens) (UniProt Q99828); assay: Primary qHTS for Identification of Calcium Integrin Binding Protein 1 (CIB1) Competitor (AID 1508620);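 further: GST tagged CIB1 binding a fluorescein labelled alphaIIb integrin peptide tracer; top concentration of the series differs between compounds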
Chain of Calcium and integrin-binding protein 1 (Homo sapiens) (Q99828 whole entry, looked up): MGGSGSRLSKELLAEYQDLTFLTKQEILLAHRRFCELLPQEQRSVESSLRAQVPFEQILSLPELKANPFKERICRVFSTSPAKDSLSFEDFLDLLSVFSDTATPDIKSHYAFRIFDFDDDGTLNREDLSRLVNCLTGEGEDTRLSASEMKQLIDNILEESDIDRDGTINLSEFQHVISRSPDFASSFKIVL
Summary of the method: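 Fluorescence polarization competition: GST-tagged CIB1 (1 uM final) preincubated with compound 15 min at room temperature, then FITC-labelled alphaIIb peptide (100 nM final) added. After 15 min at room temperature, polarization read at Ex 480/Em 540.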

[2] = Primary qHTS for inhibitors of nuclear receptor binding SET domain protein 2 (NSD2) in an isogenic RCH-ACV NSD2 p.E1099K mutant (9B) (AID 1645876); further: nearly all actives have a fitted effect of over 70% in size; further: potency means the concentration at half of the fitted maximal effect

Structure (SMILES)	Potency [1]	Potency [2]	activity change, negative = viability loss [2]	activity change, negative = inhibition [1]
CC1=C2C(O)C(=O)OC(c3ccoc3)C2(C)CCC1O (stereo not drawn)	inactive	inactive		
C=C1C(=O)O[C@H]2[C@H]1CC/C(C)=C/CC[C@@]1(C)O[C@@H]21	inactive	25.8 µM (active)		
COC(=O)c1ccccc1O[C@@H]1O[C@H](CO)[C@@H](O)[C@H](O)[C@H]1O[C@@H]1O[C@@H](C)[C@H](O)[C@@H](O)[C@H]1O	inactive	inactive		
CCOc1ccc(S(=O)(=O)n2c(C)nc3ccccc32)cc1	inactive	8.93 µM (active)		
Clc1cc2c(NC3CCCC3)nnc(-c3ccncc3)c2cc1Cl	inactive	inactive		
C[C@@H]1O[C@@H](O[C@H]2[C@H](O)[C@@H](O)[C@H](OC3CCC4(C)C5CCC(C)(C(CO)OC6OC(CO)C(O)C(O)C6O)CC5=CCC4C3(C)C)O[C@@H]2CO)[C@H](O)[C@H](O)[C@H]1O (stereo partly drawn)	inactive	inactive		
CC[C@H](NC(=O)[C@H](CS(=O)(=O)CC1CC1)N[C@@H](c1ccc(F)cc1)C(F)(F)F)C(=O)C(=O)NC1CC1	inactive	inactive		
COC(=O)C1=CO[C@@H](O[C@@H]2O[C@H](CO)[C@@H](O)[C@H](O)[C@H]2O)[C@@H]2C(COC(C)=O)=C[C@H](O)[C@H]12	inactive	inactive		
C/C=C1\[C@H](O[C@@H]2O[C@H](CO)[C@@H](O)[C@H](O)[C@H]2O)OC=C2C(=O)OCCc3ccc(O)c(c3)Oc3ccc(cc3)CCOC(=O)C[C@H]21	inactive	inactive		
CC(=O)/C=C/[C@H]1[C@](C)(O)[C@@H](O)[C@H](OC(C)=O)C2C(C)(C)CCC[C@@]21C (stereo partly drawn)	inactive	inactive		
C[C@@H]1O[C@@H](O[C@@H]2CO[C@@H](O[C@H]3CC[C@@]4(C)C(CC[C@]5(C)C4CC=C4[C@@H]6CC(C)(C)CC[C@]6(C(=O)O[C@@H]6O[C@H](CO)[C@@H](O)[C@H](O)[C@H]6O)CC[C@]45C)[C@]3(C)CO)[C@H](O)[C@H]2O[C@@H]2O[C@H](CO)[C@@H](O)[C@H](O)[C@H]2O)[C@H](O)[C@H](O)[C@H]1O (stereo partly drawn)	inactive		-16% [at 9.23 µM]	
C[C@@H]1O[C@@H](O[C@H]2[C@H](O[C@H]3[C@H](O[C@H]4CC[C@@]5(C)C(CC[C@]6(C)C5CC=C5[C@@H]7CC(C)(C)CC[C@]7(C(=O)O[C@@H]7O[C@H](CO)[C@@H](O[C@@H]8O[C@@H](C)[C@H](O)[C@@H](O)[C@H]8O)[C@H](O)[C@H]7O)CC[C@]56C)C4(C)C)OC[C@H](O)[C@@H]3O)O[C@H](CO)[C@@H](O)[C@@H]2O)[C@H](O)[C@H](O)[C@H]1O (stereo partly drawn)			-8.33% [at 9.23 µM]	-0.624% [at 12.4 µM]
C=CC(C)(CC/C=C(\C)C(=O)OC)OC1OC(COC(=O)CC(C)(O)CC(=O)O)C(OC2OC(CO)C(O)C(O)C2O)C(O)C1O (stereo not drawn)	inactive	inactive		
C=C1C(=O)OC2CC(C)=C(C(C)CCCO)C(O)C12 (stereo not drawn)	inactive	inactive		
O=C(/C=C\n1cnc(-c2cc(C(F)(F)F)cc(C(F)(F)F)c2)n1)N1CC(F)(F)C1	inactive	0.934 µM (active)		
COc1cc2c3c(cc4ccccc4c3c1O)NC2=O	inactive	inactive		
OC/C=C/C=C/[C@H]1Cc2cc(O)cc(O)c2O1	inactive	inactive		
O=C1CCC(=O)N(O)CCCCCNC(=O)CCC(=O)N(O)CCOCCNC(=O)CCC(=O)N(O)CCCCCN1	inactive	inactive		
CC1(C)CC[C@]2(CO[C@@H]3O[C@H](CO)[C@@H](O)[C@H](O)[C@H]3O)[C@@H](O)C[C@]3(C)C(=CCC4[C@@]5(C)CC[C@H](O[C@@H]6O[C@H](CO[C@@H]7O[C@H](CO[C@@H]8OC[C@@H](O)[C@H](O)[C@H]8O)[C@@H](O)[C@H](O)[C@H]7O)[C@@H](O)[C@H](O)[C@H]6O)C(C)(C)C5CC[C@]43C)[C@@H]2C1 (stereo partly drawn)	inactive		-11.3% [at 9.23 µM]	
CC(C)CNCc1ccc(-c2ccccc2S(=O)(=O)N2CCCC2)cc1	inactive	inactive		
Nc1ncnc2c([C@@H]3N[C@H](CO)[C@@H](O)[C@H]3O)c[nH]c12	inactive	inactive		
CN=C(N)NCCCCC/C=C(/C)CC(C)C1OC(=O)C(C)C(O)/C=C/C(C)C(O)CC(O)C(C)C(O)CCC(C)C(O)CC2(O)OC(CC(OC(=O)CC(=O)O)CC(O)CC(O)C(C)C(O)/C(C)=C/CCC1C)CC(O)C2O (stereo not drawn)	inactive	3.88 µM (active)		
O=C(NOCC(O)CO)c1ccc(F)c(F)c1Nc1ccc(I)cc1F (stereo not drawn)	inactive	inactive		
CNC12CC3C[C@@](C)(C1)C[C@](C)(C3)C2	inactive	inactive		
O=C1NC(Cc2ccccc2)C(=O)N2CCCC12 (stereo not drawn)	inactive	inactive		
Cc1ccccc1C#Cc1ccc(CCC(=O)O)cc1	inactive	inactive		
CO[C@H]1/C=C/[C@@](C)(O)/C=C/C(=O)O[C@H](C)[C@@H](C)CC/C=C/1C	inactive	14.2 µM (active)		
CC(=O)OCC1(O)CCC2C(COC3OC(CO)C(O)C(O)C3OC(=O)/C=C/c3ccc(O)cc3)=COC(OC(=O)CC(C)C)C21 (stereo not drawn)	inactive	inactive		
CC(=O)OC[C@@]12C(=O)C[C@@H](C)[C@]3(C[C@@H](c4ccoc4)O[C@H]3OC(C)=O)[C@H]1CCC[C@]21CO1	inactive	12.6 µM (active)		
